The results in this text go back to PubChem BioAssay (NCI).

Among the test systems are SK-MEL-2 melanoma; EKVX NSCLC; SN12C renal; UO-31 renal; TK-10 renal; ACHN renal; CAKI-1 renal; A498 renal; MOLT-4 leukemia; SR leukemia; RPMI-8226 leukemia; OVCAR-8 ovarian; OVCAR-5 ovarian; SK-OV-3 ovarian; IGROV1 ovarian; OVCAR-3 ovarian; HS 578T breast; NCI/ADR-RES ovarian; OVCAR-4 ovarian.
What all share (assay): NCI-60 one-dose screen, 48 h (100 = growth as untreated, 0 = no growth, -100 = all killed)
Common to all, as to settings: 10 µM unless noted

About 83,000 compounds went through this panel and 20% of them were active in at least one assay; those are over-represented in the sample as a whole.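 Assay: single dose, 48 h. Readout: percent growth (0 = no net growth; negative = cell death). Active: <10.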 A number with no mark means an inactive call. Active and inactive are the calls of the source.

On to `C=CC(=O)Nc1cccc(Oc2nccc(Nc3nnc(C4CC4)s3)n2)c1`, for which the growth with SK-MEL-2 melanoma was 108%; with EKVX NSCLC, 104%; with SN12C renal, 87.4%; with UO-31 renal, 72.4%; in the experiment with TK-10 renal, 104%; in the experiment on ACHN renal it was 97.7%. Further, the growth in the experiment with CAKI-1 renal was 92.3%; in the experiment with A498 renal, 101%; in the experiment with MOLT-4 leukemia, 75.7%; in the experiment with SR leukemia, 58.3%; in the experiment on RPMI-8226 leukemia, 56%; with OVCAR-8 ovarian, 91.4%. Moreover, the growth in the experiment with OVCAR-5 ovarian is 98.7%; in the experiment on SK-OV-3 ovarian, 112%; with IGROV1 ovarian it was 93.6%; in the experiment with OVCAR-3 ovarian, 89.5%; in the experiment on HS 578T breast, 91.6%; with NCI/ADR-RES ovarian, 96.8%.

For the compound `Cc1occc1-c1n[nH]c(=S)n1N1C(=O)CSC1=S`, the growth was 107% in the experiment on SK-MEL-2 melanoma; 99.1% with EKVX NSCLC; 99.2% with SN12C renal; 77.6% in the experiment with UO-31 renal; 99% in the experiment with TK-10 renal; 102% with ACHN renal. The growth in the experiment on CAKI-1 renal was 85.4%; in the experiment with A498 renal, 101%; with MOLT-4 leukemia it was 99.7%; in the experiment on SR leukemia, 102%; in the experiment on RPMI-8226 leukemia it was 93.8%; in the experiment with OVCAR-8 ovarian, 101%. Also, the growth in the experiment with OVCAR-5 ovarian was 99.6%; with SK-OV-3 ovarian it was 106%; in the experiment with IGROV1 ovarian, 102%; with OVCAR-3 ovarian it was 103%; in the experiment on HS 578T breast, 101%; in the experiment on NCI/ADR-RES ovarian it was 101%.

In the case of `O=C(NC(CSSCC(NC(=O)c1ccccc1)C(=O)O)C(=O)O)c1ccccc1` (stereo not given), the growth with SK-MEL-2 melanoma was 97.3%; in the experiment with EKVX NSCLC, 103%; in the experiment on SN12C renal, 102%; in the experiment with UO-31 renal it was 91.8%; in the experiment with TK-10 renal, 101%; in the experiment with ACHN renal it was 102%. Besides, the growth is 91.6% with CAKI-1 renal; 86.1% with A498 renal; -1.1% (active) with MOLT-4 leukemia; 15.3% in the experiment with SR leukemia; 104% in the experiment with RPMI-8226 leukemia; 104% in the experiment with OVCAR-8 ovarian. The growth is 105% in the experiment on OVCAR-5 ovarian; 128% in the experiment with OVCAR-4 ovarian; 102% with SK-OV-3 ovarian; 96.7% in the experiment on IGROV1 ovarian; 96.3% in the experiment with HS 578T breast; 97.3% in the experiment with NCI/ADR-RES ovarian.

In the case of `c1ccc2c(c1)nc(CN1CCOCC1)n1cc(N3CCCC3)nc21`, the growth in the experiment on SK-MEL-2 melanoma was 106%; in the experiment on EKVX NSCLC, 87.2%; with SN12C renal, 97.7%; with UO-31 renal, 75.1%; in the experiment on TK-10 renal, 114%; with ACHN renal, 104%. Also, the growth in the experiment on CAKI-1 renal was 99.5%; with A498 renal, 98.7%; in the experiment with MOLT-4 leukemia it was 99%; in the experiment with SR leukemia, 87%; in the experiment on RPMI-8226 leukemia, 62.6%; with OVCAR-8 ovarian, 94.5%. The growth in the experiment with OVCAR-5 ovarian was 92.9%; in the experiment with OVCAR-4 ovarian, 111%; with SK-OV-3 ovarian, 89.8%; in the experiment on OVCAR-3 ovarian it was 110%; in the experiment with HS 578T breast, 92.5%; with NCI/ADR-RES ovarian, 99%.

For the compound `COc1cc(/C=C/C(=O)c2c(C)nc3ccccc3c2C)ccc1OCCCN1CCN(C(=O)c2ccco2)CC1`, the growth in the experiment on SK-MEL-2 melanoma is 59.3%; with EKVX NSCLC, 81.7%; in the experiment with SN12C renal, 92.5%; in the experiment on UO-31 renal, 66.7%; in the experiment with TK-10 renal, 110%; with ACHN renal it was 80.6%. Moreover, the growth in the experiment with CAKI-1 renal was 74.8%; with A498 renal it was 59.4%; in the experiment on MOLT-4 leukemia, 60.6%; in the experiment with SR leukemia, 64.8%; with RPMI-8226 leukemia it was 31.4%; in the experiment on OVCAR-8 ovarian, 73.5%. The growth was 95.5% with OVCAR-5 ovarian; 25.2% in the experiment with OVCAR-4 ovarian; 107% in the experiment with SK-OV-3 ovarian; 76.6% in the experiment on IGROV1 ovarian; 82.1% in the experiment on HS 578T breast; 55.6% in the experiment with NCI/ADR-RES ovarian.

Regarding `O=C(COc1ccc(/C=C2\Oc3ccccc3C2=O)cc1)Nc1nc2ccccc2s1`, the growth with SK-MEL-2 melanoma is 106%; in the experiment on EKVX NSCLC it was 42.8%; in the experiment on SN12C renal, 64.4%; in the experiment with UO-31 renal, -77.2% (active); with TK-10 renal, 134%; in the experiment with ACHN renal, 72.7%. The growth in the experiment with CAKI-1 renal is -83% (active); with A498 renal, 115%; with MOLT-4 leukemia, -48.8% (active); in the experiment with SR leukemia it was -71.9% (active); in the experiment with RPMI-8226 leukemia, -56.8% (active); with OVCAR-8 ovarian, 18.8%. Further, the growth in the experiment with OVCAR-5 ovarian is 67.8%; with SK-OV-3 ovarian, 116%; with OVCAR-3 ovarian it was 66.5%; in the experiment with HS 578T breast it was 88.5%; in the experiment with NCI/ADR-RES ovarian, 75.5%.

In the case of `O=C(COc1ccc(/C=C2\Oc3ccccc3C2=O)cc1)c1ccc(Cl)cc1`, the growth in the experiment with SK-MEL-2 melanoma is 82.7%; with EKVX NSCLC, 98.8%; in the experiment with SN12C renal, 103%; in the experiment on UO-31 renal, 110%; in the experiment with TK-10 renal, 120%; in the experiment on ACHN renal it was 104%. Besides, the growth in the experiment on CAKI-1 renal is 81.8%; in the experiment with A498 renal, 112%; in the experiment with MOLT-4 leukemia, 87.9%; with SR leukemia, 90.8%; with RPMI-8226 leukemia, 111%; in the experiment on OVCAR-8 ovarian, 105%. The growth is 115% in the experiment with OVCAR-4 ovarian; 105% in the experiment with SK-OV-3 ovarian; 96.6% in the experiment on OVCAR-3 ovarian; 112% in the experiment with HS 578T breast; 110% with NCI/ADR-RES ovarian.

In the case of `N#CCN1C(=O)C2C3=C(CCCC3)SC2N=C1CN1CCCC1` (stereo not given), the growth in the experiment with SK-MEL-2 melanoma was 83.5%; with EKVX NSCLC it was 96%; with SN12C renal it was 100%; in the experiment with UO-31 renal it was 7.35% (active); in the experiment on TK-10 renal it was 104%; in the experiment with ACHN renal, 104%. Moreover, the growth with CAKI-1 renal is 104%; in the experiment on A498 renal, 100%; in the experiment on MOLT-4 leukemia, 79.9%; with SR leukemia, 81.1%; in the experiment on RPMI-8226 leukemia, 50.2%; with OVCAR-8 ovarian, 97.7%. For the same compound, the growth was 101% with OVCAR-5 ovarian; 101% with OVCAR-4 ovarian; 109% with SK-OV-3 ovarian; 113% with OVCAR-3 ovarian; 108% in the experiment with HS 578T breast; 96.3% with NCI/ADR-RES ovarian.

For the compound `COc1ccc(/C=c2\nc3n(-c4ccccc4)c4nc5c6c(sc5c(=N)n4n-3c2=O)CCCC6)cc1`, the growth was 99.4% with SK-MEL-2 melanoma; 67% with EKVX NSCLC; 86.4% in the experiment with SN12C renal; 49.5% with UO-31 renal; 124% in the experiment on TK-10 renal; 75.1% in the experiment with ACHN renal. The growth with CAKI-1 renal is 72.9%; with A498 renal, 58.9%; in the experiment on MOLT-4 leukemia, 56.3%; in the experiment on SR leukemia, 61.5%; in the experiment with RPMI-8226 leukemia, 80.1%; in the experiment on OVCAR-8 ovarian it was 89.3%. Moreover, the growth in the experiment on OVCAR-5 ovarian was 104%; with OVCAR-4 ovarian, 82%; in the experiment on IGROV1 ovarian, 61.4%; with OVCAR-3 ovarian, 88.2%; with HS 578T breast it was 85.6%; with NCI/ADR-RES ovarian, 83.1%.
